# Source: PubChem (National Center for Advancing Translational Sciences (NCATS))
# BRCA1 expr up: activators of BRCA1 expression. Potency, µM (highest dose often 46.1 µM), without a hit: at the highest dose activation, hits mostly activators. AID 624202. MCF7-BRCA1-FFLuc reporter, luminescence, 48 h; response scale: scaled: vehicle 0%, 10 µM genistein 100%. hit rate 1.1% among 380,000; also: potency is read from the fitted curve at half-maximal effect; nearly all actives have a fitted effect of over 80% in size
#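 Compounds are tested at multiple concentrations on MCF7 BRCA1-luciferase reporter cells seeded at 2000 per well; after 48 h, a single luminescence end-point is taken and curves fitted to the normalized data.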
# ELG1 DNA repair: blocks ELG1-dependent DNA repair in HEK293T cells. HEK293T ELG1-luciferase reporter, luminescence, 16 h; DNA damage induced by 5-fluorouridine. hit rate 2.3% among 330,000. AID 504467. Potency, µM (top dose mostly 46.1 µM), without a hit: at the top dose activity change, negative = inhibition, actives largely listed as inhibitors; also: potency is read from the fitted curve at half-maximal effect; % is scaled to controls: 0 for no effect and ±100 for the full control effect; nearly all actives have a fitted effect of over 55% in size
#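 In this reporter screen, reduction of luminescence relative to DMSO vehicle indicated activity. Compounds and 5-fluorouridine were added together to 2,000 cells per well, incubated for 16 hr at 37 °C, then developed with ONE-Glo.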
# VP16 counter: counter-screen for ROR gamma inhibitors: Gal4-VP16 reporter. Drosophila S2 Gal4-VP16 UAS-luciferase, luminescence, 20 h. Potency, µM (top dose mostly 53.6 µM), without a hit: at the highest dose activity, negative = inhibition, actives largely listed as inhibitors. hit rate 3.5% among 310,000. AID 2546;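 also: Gal4-VP16 expression switched on by copper sulfate through the metallothionein promoter; potency is read from the fitted curve at half-maximal effect; % is scaled to controls: 0 for no effect and ±100 for the full control effect; nearly all actives have a fitted effect of over 50% in size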
# p53 reactivation: restores transcriptional activity of mutant p53 | H1299 p53-A138V BP100-luciferase reporter, luminescence, 24 h | Potency, µM (series often up to 92.2 µM), for the others: top-dose activity change, positive = activation, most hits filed as activators | hit rate 0.063% among 320,000 | AID 504706; also: potency is read from the fitted curve at half-maximal effect; % of control where 0% means no effect; nearly all actives have a fitted effect of over 45% in size
#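 H1299 (p53-null), stable ts p53-A138V + BP100-Luc; 1000 cells/well, Opti-MEM/10% FBS; cpd 4 pt, 1:5; 24 h, 37 deg C, 5% CO2; detection reagent 10 min RT; luminescence.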
# RORgamma inh: blocks mouse ROR gamma transcriptional activity | P51450 | Drosophila S2 Gal4-RORgamma UAS-luciferase reporter, 20 h | hit rate 5.4% among 310,000 | Potency, µM (doses to about 53.6 µM), for the others: top-dose activity change, negative = inhibition, actives largely listed as inhibitors; also: potency is read from the fitted curve at half-maximal effect; % is scaled to controls: 0 for no effect and ±100 for the full control effect; nearly all actives have a fitted effect of over 60% in size
#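 Schneider cells (Drosophila), stable Gal4 DBD–ROR gamma + UAS-luc; 1 hr cmpd preincubation; Cu2+ induction 700 uM final; 20 hr ambient; luminescence.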
# Giardia killer: Giardia lamblia killing; Giardia lamblia trophozoite viability; activity change, % at 7.66 µM, hits read low; hit rate 0.15% among 340,000; AID 540267; in the data active = activity change below about -80%; inconclusive = between about -30% and that limit;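 also: parasites exposed to compound for two days anaerobically before the ATP read; % is scaled to controls: 0 for no effect and ±100 for the full control effect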
#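 ATP-content bioluminescence gauges trophozoite survival. Cells (100/well) receive compound and incubate anaerobically for 48 hrs at 37 deg C; detection reagent follows for 15-30 min at room temperature.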
# ELG1 FLuc counter: luciferase inhibition in cell-free luciferin readout for ELG1 hits; shares compounds with ELG1 DNA repair; cell-free firefly luciferase luminescence counter-screen, ViewLux; Potency, µM (highest dose often 46.1 µM), for the others: at the highest dose activity change, negative = inhibition, hits mostly inhibitors; hit rate 3% among 350; also: potency is read from the fitted curve at half-maximal effect; % is scaled to controls: 0 for no effect and ±100 for the full control effect
# ELG1 Luc conf: confirmation of human ELG1-dependent DNA repair inhibitors; HEK293T ELG1-luciferase levels, luminescence; cells co-treated with 5-fluorouridine; hit rate 68% among 670; shares compounds with ELG1 DNA repair; AID 624248; Potency, µM (series often up to 46.1 µM), for the others: at the top dose activity change, negative = inhibition, most hits filed as inhibitors; also: potency is read from the fitted curve at half-maximal effect; % is scaled to controls: 0 for no effect and ±100 for the full control effect; nearly all actives have a fitted effect of over 55% in size
# Target sequence (Q96QE3 whole entry, looked up): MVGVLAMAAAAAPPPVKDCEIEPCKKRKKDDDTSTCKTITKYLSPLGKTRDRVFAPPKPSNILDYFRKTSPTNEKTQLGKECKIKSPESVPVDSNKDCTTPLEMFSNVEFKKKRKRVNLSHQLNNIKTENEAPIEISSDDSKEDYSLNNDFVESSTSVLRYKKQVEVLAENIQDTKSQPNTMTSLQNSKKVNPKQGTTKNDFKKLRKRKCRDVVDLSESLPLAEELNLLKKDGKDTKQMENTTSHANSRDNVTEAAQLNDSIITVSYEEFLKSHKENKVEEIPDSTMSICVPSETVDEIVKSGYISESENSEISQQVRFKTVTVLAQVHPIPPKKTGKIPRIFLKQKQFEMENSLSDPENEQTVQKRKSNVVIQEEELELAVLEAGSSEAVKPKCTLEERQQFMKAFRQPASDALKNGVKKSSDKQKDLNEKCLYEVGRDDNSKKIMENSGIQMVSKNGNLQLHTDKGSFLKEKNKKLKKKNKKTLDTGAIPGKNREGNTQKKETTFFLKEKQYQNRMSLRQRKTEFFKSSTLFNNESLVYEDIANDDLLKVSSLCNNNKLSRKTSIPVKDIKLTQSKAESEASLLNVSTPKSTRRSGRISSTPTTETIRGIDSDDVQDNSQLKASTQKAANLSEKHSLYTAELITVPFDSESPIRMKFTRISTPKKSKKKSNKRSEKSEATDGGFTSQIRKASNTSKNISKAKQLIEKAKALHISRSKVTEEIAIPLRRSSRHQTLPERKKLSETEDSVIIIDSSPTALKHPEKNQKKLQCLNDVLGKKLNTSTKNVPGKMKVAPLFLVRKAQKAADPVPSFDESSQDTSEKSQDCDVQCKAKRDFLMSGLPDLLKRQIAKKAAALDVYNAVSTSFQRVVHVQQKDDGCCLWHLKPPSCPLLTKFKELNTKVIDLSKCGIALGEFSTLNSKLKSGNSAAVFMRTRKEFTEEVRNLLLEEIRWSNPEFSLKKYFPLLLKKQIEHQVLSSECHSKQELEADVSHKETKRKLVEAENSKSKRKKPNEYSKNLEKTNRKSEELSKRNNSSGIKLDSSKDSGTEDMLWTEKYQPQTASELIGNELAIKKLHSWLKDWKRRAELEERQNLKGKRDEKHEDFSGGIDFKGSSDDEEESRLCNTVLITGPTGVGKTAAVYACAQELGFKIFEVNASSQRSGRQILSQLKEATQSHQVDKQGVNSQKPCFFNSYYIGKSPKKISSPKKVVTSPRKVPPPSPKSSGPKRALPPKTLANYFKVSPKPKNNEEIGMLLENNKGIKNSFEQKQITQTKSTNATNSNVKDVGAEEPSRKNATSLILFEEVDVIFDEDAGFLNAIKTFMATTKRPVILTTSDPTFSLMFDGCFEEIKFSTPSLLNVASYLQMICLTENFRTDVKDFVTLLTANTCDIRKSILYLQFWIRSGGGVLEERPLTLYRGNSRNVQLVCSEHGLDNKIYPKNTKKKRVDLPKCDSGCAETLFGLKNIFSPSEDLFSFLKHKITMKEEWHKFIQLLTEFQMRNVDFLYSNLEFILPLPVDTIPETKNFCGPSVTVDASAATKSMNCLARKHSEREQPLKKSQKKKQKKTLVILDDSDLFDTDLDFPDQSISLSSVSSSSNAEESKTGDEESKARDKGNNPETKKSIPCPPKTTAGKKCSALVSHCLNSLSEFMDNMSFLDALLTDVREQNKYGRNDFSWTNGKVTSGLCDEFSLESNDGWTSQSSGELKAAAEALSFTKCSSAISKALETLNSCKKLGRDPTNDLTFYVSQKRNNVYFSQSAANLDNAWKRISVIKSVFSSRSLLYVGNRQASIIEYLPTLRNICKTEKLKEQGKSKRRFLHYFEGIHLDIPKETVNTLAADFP
# ELG1-Luc MMS: MMS-stimulated human ELG1 repair inhibition, confirmed | hit rate 53% among 670 | Potency, µM (highest dose often 46.1 µM), for inactives: top-dose activity change, negative = inhibition, hits mostly inhibitors | shares compounds with ELG1 DNA repair | AID 624249 | HEK293T luciferase-tagged ELG1 level, MMS stimulated; also: potency is read from the fitted curve at half-maximal effect; % is scaled to controls: 0 for no effect and ±100 for the full control effect; nearly all actives have a fitted effect of over 60% in size
# ELG1 5-FU: confirmation of ELG1 repair inhibitors: viability with 5FU; shares compounds with ELG1 DNA repair; cell viability with 5-FU, ELG1-dependent repair; Potency, µM (series often up to 46.1 µM), inactives show top-dose activity change, negative = viability loss, usual class: cytotoxic; 670 tested, under 10 active;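 also: ELG1-luc HEK293T cells cotreated with 5-fluorouridine at 10 µM final; potency is read from the fitted curve at half-maximal effect; viability measured 16 h after compound addition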
# ELG1 MMS cell: confirmation of ELG1 repair inhibitors: viability with MMS | shares compounds with ELG1 DNA repair | Potency, µM (top dose mostly 46.1 µM), for inactives: top-dose activity change, negative = viability loss, most hits filed as cytotoxic | hit rate 33% among 670 | Cell viability with MMS, ELG1-dependent DNA repair;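 also: ELG1-luc HEK293T cells co-treated with 10 µM MMS; potency is read from the fitted curve at half-maximal effect; viability read 16 h after compound addition; % is scaled to controls: 0 for no effect and ±100 for the full control effect; nearly all actives have a fitted effect of over 60% in size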
# Cell viab unstim: counter-screen for ELG1 repair inhibitors: unstimulated cell viability | shares compounds with ELG1 DNA repair | cell viability counter-screen, unstimulated, luminescence | Potency, µM (highest dose often 45.9 µM), without a hit: top-dose activity change, negative = loss of viability, most hits filed as cytotoxic | hit rate 8% among 900;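 also: potency is read from the fitted curve at half-maximal effect; compound exposure lasted 16 hours before reading; % is scaled to controls: 0 for no effect and ±100 for the full control effect; nearly all actives have a fitted effect of over 55% in size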
# FLuc enzyme: inhibits purified firefly luciferase, counter-screen for ELG1 hits; hit rate 10% among 350; Potency, µM (highest dose often 57.5 µM), inactives show top-dose activity, negative = inhibition, actives largely listed as inhibitors; purified firefly luciferase, luminescence counter-screen; AID 624253; shares compounds with ELG1 DNA repair; also: potency is read from the fitted curve at half-maximal effect; % is scaled to controls: 0 for no effect and ±100 for the full control effect
# * marks the source's active call; other numbers are inactive results; ? = inconclusive; / = no result shown; [ ] = another dose, or the depositor's remark. Sampled rows, rich in hits. Any-hit rate of the full collection: about 7.6%. Unless noted, calls follow the shape of the dose curve; as a rule, active = well fitted curve in the direction sought with a large enough effect; inconclusive = small, poorly fitted or top-dose-only effect, or another doubt; inactive = no such curve, though single readings can be large; an effect the other way counts as inactive or inconclusive.
SMILES,BRCA1 expr up,ELG1 DNA repair,VP16 counter,p53 reactivation,RORgamma inh,Giardia killer,ELG1 Luc conf,ELG1-Luc MMS,ELG1 5-FU,ELG1 MMS cell,Cell viab unstim,others
COc1ccc(-c2cccc(NC(=O)c3ccco3)c2)nn1,0%,?,/,6%,/,-26,/,/,/,/,/,
O=C(COC(=O)CNC(=O)c1ccc(Cl)cc1)Nc1ccc(Cl)cn1,3%,?,/,0%,/,10,/,/,/,/,/,
COc1ccc(/C=C/c2cnc3ccccc3n2)cc1OC,-27%,/,/,/,/,/,/,/,/,/,-4%,ELG1 FLuc counter=-8%;FLuc enzyme=0.21µM*
O=c1cc(CN2CCN(S(=O)(=O)c3cccc(Cl)c3)CC2)c2ccc(O)cc2o1,0%,?,/,-4%,/,-14,/,/,/,/,/,
CCOc1ccc2oc(C(=O)Nc3nccs3)c(C)c2c1,?,?,/,/,/,-24,/,/,/,/,-8%,
CCOc1cc2[nH]c(=O)n(CCCN3CCN(c4ccc(OC)cc4)CC3)c(=O)c2cc1OCC,-24%,-29%,1%,3%,2%,-1,/,/,/,/,/,
COCCn1c(N)c(N(Cc2ccccc2)C(=O)c2ccc(N3CCCC3=O)cc2)c(=O)[nH]c1=O,0%,/,/,/,/,-4,/,/,/,/,/,
COc1ccc(-c2cc(-c3ccc(C)cc3)nc(SCc3nnc(-c4ccccc4)o3)c2C#N)cc1OC,1%,2.9µM*,3%,-4%,-15%,5,3.2µM*,-12%,?,13%,-3%,ELG1 FLuc counter=-1%;FLuc enzyme=0%
Nc1c(Br)cc(Br)c2c1[nH]c(=O)c1ccccc12,-45%,/,/,/,/,/,/,/,/,/,/,
CCc1ccc(NC(=O)CNC(=O)c2nn(-c3ccc(OC)cc3)c(=O)c3ccccc23)cc1,-17%,-14%,-4%,-10%,-17%,6,14µM*,16%,?,-3%,?,ELG1 FLuc counter=1%;FLuc enzyme=-9%
O=C(Cc1ccccc1)Nc1scc(-c2ccccc2)c1C(=O)N1CCOCC1,4%,-8%,4%,1%,-1%,-2,/,/,/,/,/,
CC1(C)Cc2c(C#N)c(SCc3ccccc3)nc(N3CCOCC3)c2CO1,-37%,2.3µM*,-7%,10%,4%,-7,2.2µM*,-9%,?,11%,-9%,
O=C(NCc1cccnc1)c1ccc(NC(=O)c2ccc(Br)cc2)cc1,-29%,2.3µM*,-10%,-1%,29%,0,-10%,0.025µM*,5%,0.025µM*,-1%,
CC(=O)[C@H]1CC[C@H]2C3CC=C4C[C@@H](O)CC[C@]4(C)C3CC[C@]12C (stereo partly drawn),/,/,-3%,/,-13%[10 µM],/,/,/,/,/,/,
COc1ccc2cc3c(N)nn(C(=O)c4ccc(Cl)c([N+](=O)[O-])c4)c3nc2c1,42%,1.6µM*,-2%,58%,18%,-16,3.5µM*,7.9µM*,5%,7%,7%,
COCCNC(=S)N1CCN(c2nc(-c3ccccc3)cs2)CC1,-1%,-10%,2%,/,17%,6,/,/,/,/,/,
Cc1cc(C(=O)N/N=C2\CCCc3ccccc32)c(C)o1,?,?,14%,14%,-11%,-17,/,/,/,/,/,
O=C1NC[C@H](c2ccccc2)OC(=O)[C@@H](Cc2ccc(F)cc2)C/C=C\C[C@H]1CC(=O)N(CCO)Cc1ccccc1,-36%,2.6µM*,/,-4%,/,13,7.9µM*,13µM*,?,?,?,
O=C(CCC1CCCN(c2ncccn2)C1)NCc1ccccc1F (stereo not drawn),2%,1%,10%,-1%,-11%,11,/,/,/,/,/,
O=[N+]([O-])c1cccc(/C=N/Nc2nc(NCc3ccccc3)nc(N3CCOCC3)n2)c1,-34%,7%,-12%,4%,-32%,1,/,/,/,/,/,
COc1ccc(-c2cc(C(F)(F)F)n3ncc(C(=O)NCc4ccco4)c3n2)cc1,-14%,1.3µM*,-27%,-1%,-23%,39,1.8µM*,?,?,-8%,-12%,ELG1 FLuc counter=0%;FLuc enzyme=-12%
O=[N+]([O-])c1cc(CN2CCOCC2)c2cccnc2c1O,-7%,-11%,4%,-1%,3%,28,/,/,/,/,/,
COc1cc(CC2COC(=O)C2(O)Cc2ccc(O)c(OC)c2)ccc1O (stereo not drawn),14%,1.5µM*,7.1µM*,-2%,?,8,?,3.5µM*,-2%,2.8µM*,?,
CCOc1ccccc1NC(=O)C(OC(=O)c1ccc(CC)cc1)c1ccccc1 (stereo not drawn),-21%,-4%,-15%,2%,34%,3,/,/,/,/,/,
O=C(OCC(=O)N1CCCCC1)c1cccs1,?,?,/,?,/,-7,/,/,/,/,-7%,
Cc1cc(C)c2c(=O)n(CC(=O)N3CCC(N4CCCCC4)CC3)sc2n1,-47%,14%,?,-15%,?,1,/,/,/,/,/,
CCOC(=O)c1c(NC(=O)c2ccccc2C)sc2c1CC(C)(C)OC2,-32%,?,-17%,-7%,-3%,-8,/,/,/,/,/,
Cc1ccccc1-n1c(SCC(=O)c2c(N)n(C)c(=O)n(C)c2=O)nc2sc3c(c2c1=O)CCCC3,-26%,1.6µM*,-14%,0%,-7%,11,2.5µM*,-17%,?,-1%,-16%,ELG1 FLuc counter=-7%;FLuc enzyme=-2%
O=C1NC[C@H](c2ccccc2)OC(=O)[C@H](Cc2ccc(F)cc2)C/C=C\C[C@H]1CC(=O)N(CCO)Cc1ccccc1,-58%,1.3µM*,/,-6%,/,7,5.6µM*,2.8µM*,?,?,?,
